Laboratory results: PubChem BioAssay (Tox21)
Results filed as inconclusive are left out. Where a call stands in place of a potency, no number is given. Values without a mark were called inactive. Activity calls are given as the source filed them. Calls come from the whole dose curve; as a rule, active = well fitted cell-killing curve with a large enough effect in the repeat runs; inconclusive = weak or mixed curves, or effect the other way; inactive = flat fitted curve, though single readings scatter.

Key:
[1] = cAMP Responsive Elements (CRE) small molecule antagonists, cell-based qHTS assay: qHTS cell viability counter screen (AID 2060913); note: nearly all actives have a fitted effect of over 40% in size
Outline: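 Steps: cells plated and held 18 hrs at 37 C/5% CO2; compounds and NKH477 (0.25 uM final) added; 3 hrs incubation; reporter substrate read; CellTiter-Glo added to measure cytotoxicity by luminescence.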

[2] = cAMP Responsive Elements (CRE) small molecule agonists, cell-based qHTS assay: qHTS cell viability counter screen (AID 2060914);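 note: viability read after 3 h of compound exposure; nearly all actives have a fitted effect of over 50% in size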
Outline: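 CRE-bla HEK293T cells in 10% dialyzed FBS medium were exposed to compounds for 3 h at 37C after 18 h plating. CellTiter-Glo was then added in the same wells, and luminescence was read after 30 min at room temperature.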
Potency is the fitted concentration of half-maximal effect.

Compound	Potency [1]	Potency [2]	viability change, negative = cytotoxic [1]	activity change, negative = cytotoxicity [2]
O=[N+]([O-])O.O=[N+]([O-])O.[Cd]	inactive	inactive	–	–
Brc1c(Br)c(Br)c(Br)c(Br)c1Br	–	–	0.231% [at 8.39 µM]	7.31% [at 8.39 µM]
Cc1ccc([N+](=O)[O-])[c]2c1[O][Hg]2	11.9 µM (active)	18.8 µM (active)	–	–
Nc1ncc([N+](=O)[O-])s1	inactive	inactive	–	–
C1=Cc2cccc3cccc1c23	inactive	inactive	–	–
COc1cnc(OC)n2nc(NS(=O)(=O)c3c(OCC(F)F)cccc3C(F)(F)F)nc12	inactive	inactive	–	–
COC(C)(C)CCC[C@H](C)C/C=C/C(C)=C/C(=O)OC(C)C	inactive	inactive	–	–
CCN(CC)CCO	inactive	inactive	–	–
CCNP(=S)(OC)O/C(C)=C/C(=O)OC(C)C (stereo not given)	inactive	inactive	–	–
O=C1C(I)=CC(=C(c2cc(I)c(O)c(I)c2)c2ccccc2C(=O)O)C=C1I	inactive	inactive	–	–
CC(C)(C)NCC(O)c1ccccc1Cl (stereo not given)	inactive	inactive	–	–
CC(C)(C)C(O)C(Oc1ccc(-c2ccccc2)cc1)n1cncn1 (stereo not given)	inactive	inactive	–	–
CCS(=O)(=O)CCSP(=O)(OC)OC	inactive	inactive	–	–
COC(N)=O	inactive	inactive	–	–
Nc1nc(N)nc(N)n1	inactive	inactive	–	–
CCCCCCCCCCBr	inactive	inactive	–	–
NNc1ccccc1	inactive	inactive	–	–
Cc1ccccc1O	inactive	inactive	–	–
CCC(CC)(CNC(=O)CCCO)c1cccc(OC)c1	inactive	inactive	–	–
Cc1cnc2c(C(=O)O)c(Cl)ccc2c1	inactive	inactive	–	–
O=[N+]([O-])[O-].[Tl+]	inactive	inactive	–	–
Nc1cc(Cl)ccc1Cl	inactive	inactive	–	–

Compound	Potency [1]	Potency [2]	viability change, negative = cytotoxic [1]	activity change, negative = cytotoxicity [2]
C=CC(=O)OCC(C)O (stereo not given)	inactive	inactive	–	–
COc1ccc(C=O)cc1	inactive	inactive	–	–
C[C@@H]1CC[C@@]2(OC1)O[C@H]1[C@@H](O)[C@H]3[C@@H]4CC[C@H]5C[C@@H](O[C@@H]6O[C@H](CO)[C@H](O[C@@H]7O[C@H](CO)[C@@H](O)[C@H](O[C@@H]8OC[C@@H](O)[C@H](O)[C@H]8O)[C@H]7O[C@@H]7O[C@H](CO)[C@@H](O)[C@H](O[C@@H]8O[C@H](CO)[C@@H](O)[C@H](O)[C@H]8O)[C@H]7O)[C@H](O)[C@H]6O)[C@H](O)C[C@]5(C)[C@H]4CC[C@]3(C)[C@H]1[C@@H]2C	32.5 µM (active)	29 µM (active)	–	–
O=C(Nc1ccccc1)c1ccccc1I	inactive	inactive	–	–
O=C1CN2CCOC2(c2ccccc2Cl)c2cc(Cl)ccc2N1 (stereo not given)	inactive	inactive	–	–
C[N+](C)=CCl	inactive	inactive	–	–
CON(C)C(=O)Nc1ccc(Br)c(Cl)c1	inactive	inactive	–	–
O=c1oc2ccccc2c(O)c1Cc1c(O)c2ccccc2oc1=O	inactive	inactive	–	–
CC(C)(C)NCC(O)c1cc(Cl)c(N)c(C(F)(F)F)c1 (stereo not given)	inactive	inactive	–	–
O=C(O)C(O)C(O)C(=O)O (stereo not given)	inactive	inactive	–	–
O=C(O)CC[N+](=O)[O-]	inactive	inactive	–	–
Sc1ccccc1	inactive	inactive	–	–
CC(=O)[O][Sn]([c]1ccccc1)([c]1ccccc1)[c]1ccccc1	6.11 µM (active)	30.6 µM (active)	–	–
O=C1Nc2ccc(Cl)cc2C(c2ccccc2)=NC1O (stereo not given)	inactive	inactive	–	–
CCOP(=S)(OCC)SCCS(=O)(=O)CC	inactive	inactive	–	–
[C-]1=CC=CC1.[Cl][Zr+2][Cl].c1cc[cH-]c1	inactive	inactive	–	–
O=c1[nH]c2ccccc2c(=O)o1	inactive	inactive	–	–
CN(C)c1ccc(N(C)C)cc1	inactive	inactive	–	–
O=c1[nH]oc2c1CCNC2	inactive	inactive	–	–
N#CCc1ccc(Cl)cc1	inactive	inactive	–	–
S=c1[nH]c2ccccc2[nH]1	inactive	inactive	–	–
C=CCOC(=O)C(C)(C)OC(=O)c1cc(-n2c(=O)cc(C(F)(F)F)n(C)c2=O)ccc1Cl	inactive	inactive	–	–

Compound	Potency [1]	Potency [2]	viability change, negative = cytotoxic [1]	activity change, negative = cytotoxicity [2]
CCOP(O)OCC	inactive	inactive	–	–
CN(CCCC(O)c1cccnc1)N=O (stereo not given)	inactive	inactive	–	–
ClCOCCl	inactive	inactive	–	–
c1ccc(Nc2ccc(Nc3ccccc3)cc2)cc1	inactive	inactive	–	–
COc1ccccc1N	inactive	inactive	–	–
C=CCN1CC[C@]23CCCC[C@H]2[C@H]1Cc1ccc(O)cc13	inactive	inactive	–	–
CC(=O)[O-].CC(=O)[O-].CC(=O)[O-].[Cr+3]	inactive	inactive	–	–
C#CC(C)(C)NC(=O)c1cc(Cl)cc(Cl)c1	inactive	inactive	–	–
COC(=O)C(C)N(C(=O)Cc1ccccc1)c1c(C)cccc1C (stereo not given)	inactive	inactive	–	–
C(CCOCC1CO1)COCC1CO1 (stereo not given)	inactive	inactive	–	–
Cc1cc(C)c(C(=O)P(=O)(C(=O)c2c(C)cc(C)cc2C)c2ccccc2)c(C)c1	inactive	inactive	–	–
Cc1ccc2c(C)cccc2c1	inactive	inactive	–	–
Nn1cnnc1	inactive	inactive	–	–
O=C(NC(=O)c1c(F)cccc1F)Nc1cc(Cl)c(OC(F)(F)C(F)C(F)(F)F)cc1Cl (stereo not given)	inactive	inactive	–	–
c1ccc(C2CO2)cc1 (stereo not given)	inactive	inactive	–	–
O=C(Cl)/C=C/C(=O)Cl	inactive	inactive	–	–
Clc1nc(Cl)nc(Cl)n1	inactive	inactive	–	–
CN(C)N=O	inactive	inactive	–	–
CC(=O)CCc1ccc2c(c1)OCO2	inactive	inactive	–	–
Cc1cc(C(F)(C(F)(F)F)C(F)(F)F)ccc1NC(=O)c1cccc(I)c1C(=O)NC(C)(C)CS(C)(=O)=O	inactive	inactive	–	–
Cn1sc(Cl)cc1=O	inactive	inactive	–	–
